Laboratory results reported in PubChem BioAssay AID651965 (National Center for Advancing Translational Sciences (NCATS), 2013).
Screen size: about 340,000 compounds; about 6,400 (1.9%) were called active. About 4% were inconclusive and are not listed. Shown is part of a subset that was picked to be rich in actives. Unmarked numbers belong to inactive results. The call rests on the fitted dose curve; in most records, active means well fitted falling curve with a large enough effect; inconclusive means small, poorly fitted or top-dose-only effect; inactive means no such curve, though single readings can be large or run the other way.

Target: ATP-dependent Clp protease proteolytic subunit (Bacillus subtilis (strain 168)) (UniProt P80244)
Test: qHTS Assay for Activators of ClpP; further: the source files actives as falling curves though it sought activators and does not explain the sign; nearly all actives have a fitted effect of over 65% in size
Settings: purified B. subtilis ClpP, FRET peptide cleavage, 20 min; series mostly up to 57.5 µM; activity change, negative = active: at the top concentration
How it was run: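 FRET quenching reversal measured ClpP activation: 10 microg/mL B. subtilis ClpP at pH 8 with the FRET-FV decapeptide, read at 430 nm after 320 nm excitation. The 20-min minus 0-min signal was scaled between DMSO/no-enzyme wells and ADEP (5.8 microM final).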
Potency means the concentration at half of the fitted maximal effect.

Chain of ATP-dependent Clp protease proteolytic subunit (Bacillus subtilis (strain 168)) (P80244 whole entry, looked up): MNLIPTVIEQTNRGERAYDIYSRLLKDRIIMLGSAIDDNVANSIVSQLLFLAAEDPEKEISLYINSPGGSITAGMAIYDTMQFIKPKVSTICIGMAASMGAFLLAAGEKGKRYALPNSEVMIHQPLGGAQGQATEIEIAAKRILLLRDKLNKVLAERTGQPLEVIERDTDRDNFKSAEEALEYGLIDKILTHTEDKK

| SMILES | activity change, negative = active | Potency |
| --- | --- | --- |
| Clc1ccc(-c2cccc3nccn23)cc1 | 4.02% | – |
| CCc1ccc(C2C(C(=O)Nc3ccccc3)=C(C)Nc3c(C(=O)Nc4ccc(C)cc4)cnn32)cc1 (centres undefined) | – | 31.6 µM (active) |
| C=CCc1cccc2cc(C(=O)OCC)c(=O)oc12 | – | 35.5 µM (active) |
| CCCS(=O)(=O)NC(=O)C1(C)CCCN(C(=O)c2cc(C)on2)C1 (centres undefined) | -2.31% | – |
| CCOC(=O)c1cc2c(n(-c3ccc(C)cc3)c1=O)CCCC2=O | – | 31.6 µM (active) |
| CCOC(=O)[C@]12CCCC=C1N(CCC1=CCCCC1)C(=O)[C@H](CC(=O)NCCCCc1ccccc1)C2 | 1.64% | – |
| Cc1[nH]c2ccccc2c1C(=O)CN1CCCC(C)C1 (centres undefined) | 0.916% | – |
| CCOC(=O)[C@]12CCC=C1N(Cc1cccc3ccccc13)C(=O)[C@H](CC(=O)NCc1cccc(C(F)(F)F)c1)C2 | -21.3% | – |
| O=c1cc(CN2CCCCCCC2)c2c(ccc3ccccc32)o1 | 5.01% | – |
| Cc1cccc(N2CCN(C(=O)c3cnn4c(C(F)F)cc(-c5ccccc5)nc34)CC2)c1C | -7.22% | – |
| CC(C)c1cc(C(=O)N(C)C2CCCN(Cc3ccccc3F)C2)n(C)n1 (centres undefined) | -0.736% | – |
| NS(=O)(=O)c1ccc(NC(=O)COC(=O)c2c3c(nc4ccccc24)/C(=C\c2ccc4c(c2)OCO4)CCC3)cc1 | -0.175% | – |
| COc1ccc(-c2ccc(CN3C(CC(C)C)C(=O)N(Cc4cn(CC5CCCCC5)nn4)CCS3(=O)=O)cc2)cn1 (centres undefined) | -8.24% | – |
| CCC1(CC)Cc2ccccc2-c2nc3ccccc3c(=O)n21 | -1.31% | – |
| Cc1ccc(C2=C/C(=C\c3cccnc3)C(=O)O2)cc1 | -1.52% | – |
| OC[C@@H]1CN(Cc2cccs2)C[C@H](n2cnc3c(Nc4ccccc4)ncnc32)O1 | -29.3% | – |
| CCOC(=O)C(Cc1ccc(N)cc1)N1C(=O)c2ccccc2C1=O (centres undefined) | 0.524% | – |
| O=C1c2cccc3cccc(c23)N1CN1CCN(c2ccccn2)CC1 | 10.9% | – |
| COC(=O)[C@]12CCCCC=C1N(Cc1ccc3c(c1)OCO3)C(=O)[C@H](CC(=O)N1CCOCC1)C2 | 2.24% | – |
| O=C(c1ccco1)N(Cc1cccs1)c1ccc(O)cc1 | -3.06% | – |
| Cc1nc(N2CCOCC2)nc2c1CCCC2 | – | 28.2 µM (active) |
| COc1ccccc1NC(=S)N1CCC(NC(=O)C23CC4CC(CC(C4)C2)C3)CC1 | -2.04% | – |
| O=C(O)c1ccccc1-c1ccccc1C(=O)NCCc1ccccc1 | 0.88% | – |
| COC(=O)[C@@]12C[C@@H](CC(=O)NCCCCc3ccccc3)C(=O)N(CCc3ccc(OC)c(OC)c3)C1=CCC(C)(C)C2 | -3.69% | – |
| CC(C)(C)NC(=O)COc1ccc(CNc2ccc3[nH]c(=O)[nH]c3c2)cc1 | – | 22.4 µM (active) |

| SMILES | activity change, negative = active | Potency |
| --- | --- | --- |
| CCOC(=O)c1c(N)nn(C(=O)c2ccccc2)c1-c1ccccc1 | -1.6% | – |
| CCOC(=O)N1CCN(C(c2ccnc3ccccc23)c2nnnn2-c2c(C)cccc2C)CC1 (centres undefined) | 1.38% | – |
| CCOC(=O)[C@]12CCCC=C1N(CCC1=CCCCC1)C(=O)[C@H](CC(=O)N1CCSCC1)C2 | 0.986% | – |
| COc1ccccc1Nc1cc(C(=O)NCCCN(C)C2CCCCC2)c2ccccc2n1 | -1.71% | – |
| COc1cccc(NC(=O)C2(C)CCN2C(=O)CCC2CCCC2)c1 (centres undefined) | -0.927% | – |
| Cc1ccc(C)c(OCCC(=O)OCC(=O)c2ccc3c(c2)NC(=O)CO3)c1 | -2.42% | – |
| CC(C)(C)NC(=O)C(c1ccco1)N(Cc1ccc2c(c1)OCO2)C(=O)Cn1nnc2ccccc21 (centres undefined) | -0.906% | – |
| CCc1nc(Nc2ccc(NC(C)=O)cc2)c2oc3ccccc3c2n1 | 35.9% | – |
| COc1ccccc1/C=C/C1=NC(=C\N(C)C)/C(=O)O1 | – | 25.1 µM (active) |
| Cc1ccc(O)c(CCc2ccccc2)n1 | – | 28.2 µM (active) |
| Cc1ccc(NC(=O)[C@H](Cc2ccccc2)NC(=O)CC[C@H]2O[C@@H](n3ccc(=O)[nH]c3=O)[C@H](O)[C@@H]2O)cc1C | 0.668% | – |
| CCc1c(C)nc2cc(-c3cccs3)[nH]n2c1=O | – | 22.4 µM (active) |
| COc1ccccc1-c1sc2ccccc2c1C#CC1(O)CCCCC1 | -0.0591% | – |
| CN1CCN(S(=O)(=O)c2ccc(N3CCN(c4ccccc4O)CC3)c([N+](=O)[O-])c2)CC1 | -2.66% | – |
| O=C(CSC1=Nc2ccccc2C2=NC(c3ccccc3)C(=O)N12)NCC1CCCO1 (centres undefined) | – | 17.8 µM (active) |
| CC1=C(C(=O)N2CCOCC2)CC(CC(=O)NCc2cccs2)C(=O)N1CCCN1CCCC1=O (centres undefined) | -0.996% | – |
| COC(=O)C1(C(=O)OC)C[C@H](c2ccccc2)N(Cc2ccccc2OC)[C@@H]1c1ccccc1 | -5.6% | – |
| CCCCC[C@H](C)N1C[C@@H](COCc2ccccc2)Oc2cc(N3CC[C@@H](N(C)C)C3)ccc2S1(=O)=O | -20.4% | – |
| O=C1Nc2ccccc2NC(c2ccc3c(c2)OCO3)=C1N(Cc1ccc(F)cc1)C(=O)c1ccco1 | 1.77% | – |
| O=C(O)C1=C/C(=C/C=[N+]2c3cc(O)c(O[C@H]4OC(CO)[C@@H](O)[C@@H](O)[C@@H]4O)cc3C[C@@H]2C(=O)[O-])C[C@H](C(=O)O)N1 (some centres undefined) | -1.44% | – |
| COc1cccc(CNC(=O)c2ccc3c(c2)sc2nc(-c4cccc(OC)c4)cn23)c1 | 4.44% | – |
| CC(=O)c1sc2nc(SCC(=O)N3CCCCC3)[nH]c(=O)c2c1C | – | 31.6 µM (active) |
| O=S1(=O)CCN(Cc2ccccc2)CC1 | 0.68% | – |
| CCN1C(=O)[C@H]2[C@@H](c3ccc(-c4ccc(OC)cc4)cc3)N[C@@](Cc3ccccc3)(C(=O)OC)[C@H]2C1=O | 1.06% | – |
